# Out of some 13,000 compounds screened, about 3,200 (25%) showed an effect of 50% or more. This is one part of the list.
# Tested on: P. falciparum stage V gametocytes
# Parameters: BacTiter-Glo ATP luminescence viability of purified stage V gametocytes in 384-well plates, per cent inhibition versus DMSO
# Settings: 48 h, 5 µM; inhibitor
row,SMILES,% Inhibition
1,c1csc(-c2nc(NCC3CCCO3)ncc2-c2ccsc2)n1 (stereo not drawn) [TCMDC-125365],7.159%
2,COc1ccc(C(=O)Nc2ccc3oc(-c4ccc(C(F)(F)F)cc4)cc3c2)cc1CCCN(C)C [TCMDC-138694],15.28%
3,c1cc(Nc2nccc(-c3cnn4ncccc34)n2)cc(-c2cnco2)c1 [TCMDC-138684],-9.488%
4,Cn1nccc1C(=O)NCCNCc1cccc(-c2cccc(-c3nc4cc(F)ccc4[nH]3)c2)c1.O=C(O)C(F)(F)F [TCMDC-133020],-34.05%
5,O=C(Nc1cccc(-c2cccc(-c3nc4ccc(C(F)(F)F)cc4[nH]3)c2)c1)c1ccc(=O)[nH]n1 [TCMDC-137031],-1.351%
6,CC(=O)NCCNc1nccc(N2CCc3ncnc(Nc4ccc(OCc5cccc(F)c5)c(Cl)c4)c3C2)n1 [TCMDC-135392],4.041%
7,Cc1ccc(N2C(=O)C3C(C2=O)C2(c4ccccc4)C(=O)C3(c3ccccc3)C(c3ccccc3)=C2c2ccccc2)c(C)c1 (stereo not drawn) [TCMDC-124184],31.21%
8,CC(CCCCC(=O)Nc1ccc(CC(C)NCCc2cccc(Cl)c2)cc1)NCCc1cccc(Cl)c1 (stereo not drawn) [TCMDC-139799],105.4%
9,CN1CCN(CC(=O)Nc2cccc(-c3ccc(-c4nc5cc(F)ccc5[nH]4)s3)c2)CC1 [TCMDC-136986],9.75%
10,Cc1nc(N)nc(N)c1-c1ccc(Br)cc1 [TCMDC-137374],-63.84%
11,NC(N)=NC(=O)Nc1ccc(Cl)c(Cl)c1 [TCMDC-124295],-4.176%
12,CC(C)(C)c1cc(C(=O)N2CCN(c3ccc(C(F)(F)F)cn3)CC2)n(Cc2ccc(F)cc2)n1 [TCMDC-123791],22.03%
13,c1cc(CNCC2CCCO2)cc(-c2csc(-c3nc4ccccc4[nH]3)c2)c1 (stereo not drawn) [TCMDC-133108],-15.46%
14,CN1CCN(CCCCNc2c3ccccc3nc3ccccc23)CC1 [TCMDC-137479],105.4%
15,COc1ccccc1N1CCN(CCCCNC(=O)c2ccc(NC(=O)c3cc(Cl)cc(Cl)c3)cc2)CC1 [TCMDC-138236],3.866%
16,CCN1CCN(C(=O)NC(C(=O)N2CCCC(COc3ccc(Cc4ccccc4)cc3)C2)c2cccs2)C(=O)C1=O (stereo not drawn) [TCMDC-139273],35.06%
17,CN(C)CCN(C)Cc1cccc(-c2ccc3c(Nc4ccc(F)cc4Cl)ccnc3c2)c1 [TCMDC-138416],87.2%
18,S=C(NCCCCCN1CCC(c2c[nH]c3ccccc23)CC1)Nc1cccc(I)c1 [TCMDC-139203],89.1%
19,CCc1nc(N)nc(N)c1CCCOc1ccccc1Cl [TCMDC-137928],-12.09%
20,CCN(CCCN1CCCCC1)c1cc(C)nc(Nc2cc(C)ccc2C)n1 [TCMDC-132449],18.24%
21,CC(C)(C)c1ccc(CNC(=O)/C=C/c2ccc(-c3nc4ccc(C(C)(C)C)cc4[nH]3)cc2)cc1 [TCMDC-140459],15.07%
22,Nc1cccc(CNCc2cccc(-c3ccc(-c4nc5ccc(C(F)(F)F)cc5[nH]4)cc3)c2)c1 [TCMDC-132935],-40.76%
23,CCNc1cc(C(=O)N[C@@H](Cc2cccc(Cl)c2)[C@H](O)CNC(C)CCCC(C)C)cc(N2CCCCS2(=O)=O)c1 (stereo partly drawn) [TCMDC-135225],15.74%

row,SMILES,% Inhibition
1,COc1cc2ccccc2cc1OCCCN1CCN(CC(c2ccc(F)cc2)N2CCN(C(C)C)CC2)CC1 (stereo not drawn) [TCMDC-135496],103.4%
2,O=C1NC(=O)C(c2ccc(Cl)cc2)=C1Nc1cccc(S(=O)(=O)C(F)(F)F)c1 [TCMDC-139487],41.44%
3,Brc1ccc(Nc2ccnc3cc(-c4nccs4)ccc23)cc1Oc1ccnc2cc(-c3nccs3)ccc12 [TCMDC-138299],0.7997%
4,Cc1cc(-c2ccc3c(c2)CCN(CCC2CCC(NC(=O)/C=C/c4ccc(F)cc4)CC2)CC3)on1 (stereo not drawn) [TCMDC-139926],-90.16%
5,O=C(/C=C/c1ccc(-c2nc3ccc(Cl)cc3[nH]2)cc1)NCc1cccc(F)c1 [TCMDC-140444],-5.382%
6,Cc1cc(O)c(CN(C)Cc2ccc3c(c2)OCO3)cc1C(C)C [TCMDC-124881],27%
7,C[C@@H]1CN(C(c2cccc(O)c2)c2cccc(C(=O)N(C)c3cccc(F)c3)c2)[C@@H](C)CN1C(c1cccc(O)c1)c1cccc(C(=O)N(C)c2cccc(F)c2)c1 (stereo partly drawn) [TCMDC-137248],-16.24%
8,NS(=O)(=O)c1cncc(-c2ccc3nccc(-c4cn[nH]c4)c3n2)c1 [TCMDC-134293],66.05%
9,CN(Cc1cc(C(F)(F)F)cc(C(F)(F)F)c1)C(=O)C(Cc1ccc(F)cc1)C1CCCNC1 (stereo not drawn) [TCMDC-138909],92.9%
10,CCC1(C)N=C(N)N=C(N)N1c1ccccc1 (stereo not drawn) [TCMDC-131294],1.322%
11,CN(C)CCNCc1cccc(-c2ccc3c(Nc4ccc(F)cc4Cl)ccnc3c2)c1 [TCMDC-138412],66.82%
12,O=C(/C=C/c1ccc(Cl)c(Cl)c1)NCCCCCN1CCCN(C(=S)Nc2ccc(Cl)c(Cl)c2)CC1 [TCMDC-135896],-3.43%
13,Cc1cccc2[nH]c(-c3cccc(-c4cccc(NC(=O)c5cccnc5)c4)c3)nc12 [TCMDC-136927],36.77%
14,Fc1ccc2nc(-c3ccc(-c4ccc(CN5CCN(c6cnccn6)CC5)cc4)s3)[nH]c2c1 [TCMDC-133893],9.584%
15,CCCN1CCCN(Cc2cccc(NC(=O)c3ccc(-c4ccccc4)cc3)c2)CC1 [TCMDC-141843],-30.15%
16,CN1CCC(N2CCN(Cc3ccc(-c4cccc(-c5nc6ccc(F)cc6[nH]5)c4)cc3)CC2)CC1 [TCMDC-133843],52.56%
17,c1cc(-c2cc3ccc(C4=NCCN4)cc3[nH]2)ccc1C1=NCCN1 [TCMDC-137748],20.42%
18,CC1(C)N=C(N)N=C(N)N1OCCCOc1c(Cl)cc(Cl)cc1Cl [TCMDC-131623],-2.968%
19,CCc1cccc2sc(N3CCN(C(=O)c4ccc([N+](=O)[O-])o4)CC3)nc12 [TCMDC-124317],88.03%
20,CCNC(=O)Nc1ccc(N(C)c2ccnc(Nc3ccc(CS(C)(=O)=O)cc3)n2)cc1 [TCMDC-138759],-39.6%
21,Cc1nc(N=C(N)N)nc2cc3c(cc12)CCC3 [TCMDC-141187],84.12%
22,O=C(Nc1cc(C(F)(F)F)cc(C(F)(F)F)c1)N1CCC(CN2CCC(c3c[nH]c4ccccc34)CC2)CC1 [TCMDC-140192],-4.081%
23,CCNc1cc(CCCC(=O)OCC)nc(Nc2ccc(C)cc2)n1 [TCMDC-134018],-48.18%

row,SMILES,% Inhibition
1,C=CCn1c(SCC(=O)Nc2cc(Cl)ccc2Cl)nc2sc(C)cc2c1=O [TCMDC-124996],8.476%
2,O=C(NCCN1CCCC1)c1cccc(-c2ccc(-c3nc4ccc(F)cc4[nH]3)s2)c1 [TCMDC-132318],15.45%
3,Cc1cc(N2CCN(C)CC2)nc2ccc(NC(=O)Cc3cccc(C(F)(F)F)c3)cc12 [TCMDC-123590],92.11%
4,O=C(NCCCCN1CCC(c2ccc3ccccc3c2O)CC1)c1ccc(NC(=O)c2ccc(Cl)cc2)cc1 [TCMDC-138654],82.05%
5,COc1cc(C=Cc2ccc3ccccc3n2)cc(Br)c1OCC(=O)N(C)C [TCMDC-124818],44.47%
6,CC1Cc2ccccc2N1CC(=O)Nc1cc(C(F)(F)F)ccc1-n1cncn1 (stereo not drawn) [TCMDC-124870],-73.33%
7,Cc1ccc(NC(=O)c2cc(Br)cc(N3CCC(N(C)C)CC3)c2)cc1F [TCMDC-135144],-10.77%
8,O=c1cc(NCCCNCc2cc(Cl)cc(Cl)c2OCc2ccc(Cl)cc2)[nH]c2ccccc12 [TCMDC-139604],-52.63%
9,O=C(/C=C/C=C/c1ccccc1)NC1CCC(CN2CCC(c3c[nH]c4ccccc34)CC2)CC1 (stereo not drawn) [TCMDC-139708],100.6%
10,O=c1cc(NCCCCNCc2cccc(Cl)c2)[nH]c2ccccc12 [TCMDC-139311],-48.31%
11,COc1ccc(NC(=O)Nc2ccc(Nc3nc(C)cc(N(C)C)n3)cc2)cc1 [TCMDC-124960],1.588%
12,O=C(/C=C/c1ccc(Cl)c(Cl)c1)NCCCCCN1CCC(NC(=O)NC2CCCC2)CC1 [TCMDC-135699],-68.94%
13,O=C(/C=C/c1ccc(Cl)c(Cl)c1)NCCCCCN1CCCN(C(=O)Nc2ccc(F)c(F)c2)CC1 [TCMDC-135750],-25.07%
14,Cc1cc(N(CCN2CCCCC2)CCN2CCCCC2)nc(Nc2ccc(Cl)cc2)n1 [TCMDC-138002],37.36%
15,COc1ccc(NC(=O)Nc2ccc(-c3cccc(-c4nc5c(C)cccc5[nH]4)c3)cc2)cc1 [TCMDC-133245],-21.29%
16,N#CC(c1ccc(Cl)cc1)c1ccc2c(C(F)(F)F)cc(C(F)(F)F)nc2n1 (stereo not drawn) [TCMDC-124176],9.763%
17,Cc1ccc(-c2ccc3c(c2)C=C(C(=O)NCC2CCN(CC4CCN(C(=O)/C=C/c5ccc(Cl)c(Cl)c5)CC4)CC2)CCC3)cc1 [TCMDC-140646],108.7%
18,CCCc1cn2c3c(cc(C(=O)N[C@@H](Cc4ccccc4)[C@H](O)CNC4CCCCC4)cc13)N(C)S(=O)(=O)CC2 [TCMDC-135771],15.59%
19,Cn1c2c(c3ccccc31)CN(CCC1(c3ccc(Cl)c(Cl)c3)CN(C(=O)c3ccccc3)CCO1)CC2 (stereo not drawn) [TCMDC-135562],-29.91%
20,Cc1cc(NC(=O)[C@H](CC(C)C)Nc2ccc(C#N)c3ccccc23)ccc1F [TCMDC-136623],-63.41%
21,OC1CCC(Nc2ccc3ncc(-c4ccc(Cl)cc4)n3n2)CC1 (stereo not drawn) [TCMDC-136693],13.04%
22,COc1cccc(-c2ccc3c(-c4cccc(NC(C)=O)c4)cnc(N)c3c2)c1 [TCMDC-134562],29.05%
23,C=C[C@]1(C)C[C@@H](OC(=O)c2n[nH]c3ccccc3c2=O)[C@]2(C)[C@H](C)CC[C@]3(CCC(=O)[C@H]32)[C@@H](C)[C@@H]1O [TCMDC-141325],0.6377%
